Shown is part of a subset that was picked to be rich in hits.
CHX counter-1 – Cycloheximide Counterscreen for Small Molecule Inhibitors of Shiga Toxin; cell reporter, cycloheximide protein synthesis inhibition counterscreen; max response, %; hit rate 12% among 300,000; in the data active = max response mostly above about 13%, no sharp cut-off; inactive = mostly below about 14%; also: read at 38.3 µM for the half of the compounds with a filed dose; 0% is about no effect
TbPYK inhibitor – qHTS of Trypanosoma Brucei Inhibitors; pyruvate kinase (Trypanosoma brucei), Q57TT1; TbPYK enzyme, Kinase-Glo Plus ATP luminescence, 45 min; Potency, µM (highest dose often 76.8 µM), inactives show top-dose activity, negative = inhibition, usual class: inhibitors; hit rate 0.12% among 410,000; AID 624173, 2012; active = well fitted curve in the direction sought with a large enough effect; inconclusive = small, poorly fitted or top-dose-only effect, or another doubt; inactive = no such curve, though single readings can be large; an effect the other way counts as inactive or inconclusive; also: potency is read from the fitted curve at half-maximal effect; % is scaled to controls: 0 for no effect and ±100 for the full control effect; nearly all actives have a fitted effect of over 50% in size
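Glycolytic pyruvate kinase of T. brucei was incubated with substrate, test compound and 130 uM ADP for 45 minutes at room temperature. Luminescent Kinase-Glo Plus signal was measured after 10 minutes.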
LmPK inh – qHTS Assay for Inhibitors of Leishmania Mexicana Pyruvate Kinase (LmPK); Q27686; purified LmPK, Kinase-Glo ATP luminescence, 1 h; Potency, µM (top dose mostly 57.5 µM), inactives show at the highest dose activity change, negative = inhibition, usual class: inhibitors; hit rate 0.37% among 290,000; AID 1721, 2009; active = well fitted curve in the direction sought with a large enough effect; inconclusive = small, poorly fitted or top-dose-only effect, or another doubt; inactive = no such curve, though single readings can be large; an effect the other way counts as inactive or inconclusive; also: potency is read from the fitted curve at half-maximal effect; % is scaled to controls: 0 for no effect and ±100 for the full control effect
Target sequence (Q27686 whole entry, looked up): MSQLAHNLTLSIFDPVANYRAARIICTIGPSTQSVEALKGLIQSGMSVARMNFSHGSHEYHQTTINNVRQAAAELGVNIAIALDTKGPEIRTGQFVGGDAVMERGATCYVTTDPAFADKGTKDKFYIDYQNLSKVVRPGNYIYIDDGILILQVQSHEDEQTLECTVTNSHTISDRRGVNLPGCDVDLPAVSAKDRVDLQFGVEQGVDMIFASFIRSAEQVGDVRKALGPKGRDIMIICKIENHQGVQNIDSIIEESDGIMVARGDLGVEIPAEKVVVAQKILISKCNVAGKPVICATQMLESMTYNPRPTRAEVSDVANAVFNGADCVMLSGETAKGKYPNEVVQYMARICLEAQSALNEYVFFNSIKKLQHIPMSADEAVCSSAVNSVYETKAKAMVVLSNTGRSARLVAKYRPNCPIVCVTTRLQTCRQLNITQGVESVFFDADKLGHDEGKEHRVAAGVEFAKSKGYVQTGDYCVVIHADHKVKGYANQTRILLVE
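Purified LmPK (0.1 nM) converted ADP (0.1 mM) to ATP with PEP (0.5 mM) in imidazole buffer pH 7.2 with KCl and MgCl2, 1 h at room temperature. ATP was read by Kinase-Glo luminescence; data normalized to uninhibited and no-enzyme controls.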
Shiga toxin inh – A qHTS for Small Molecule Inhibitors of Shiga Toxin; Vero cells, Shiga toxin protein synthesis inhibition reporter; inhibition, % at 38.7 µM; hit rate 9.2% among 290,000; AID 2315, 2010; in the data active = inhibition mostly above about 28%, no sharp cut-off; inactive = mostly below about 43%; also: 0% is about no effect
SARS PLpro yeast – qHTS of Yeast-based Assay for SARS-CoV PLP; hit rate 0.19% among 330,000; AID 485353, 2010; Potency, µM (titrated, usually from 32.9 µM), for inactives: top-dose activity, positive = growth rescue, most hits filed as activators; S. cerevisiae expressing SARS-CoV PLpro, growth rescue; also: potency is read from the fitted curve at half-maximal effect; 0% is about no effect; nearly all actives have a fitted effect of over 55% in size
NS1 function inh – qHTS Assay for Inhibitors of Influenza NS1 Protein Function; Potency, µM (titrated, usually from 46.1 µM), for inactives: at the top dose activity, positive = more growth; hit rate 0.4% among 270,000; also: potency is read from the fitted curve at half-maximal effect; actives are rising curves; nearly all actives have a fitted effect of over 50% in size
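OD600 was taken as the measure of yeast growth restored by compound in an NS1-expressing S. cerevisiae strain. Cells had been washed out of glucose medium and diluted 1:100 into galactose -URA medium, pH 6.0.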
CHX counter-2 – Cycloheximide Counterscreen for Small Molecule Inhibitors of Shiga Toxin (Confirmatory); shares compounds with Shiga toxin inh; AID 2318, 2010; Potency, µM (series often up to 38.3 µM), inactives show at the top dose activity (activation), actives largely listed as activators; Cycloheximide counterscreen, protein synthesis reporter, Shiga toxin assay; hit rate 3% among 510; also: potency is read from the fitted curve at half-maximal effect; 0% is about no effect
* hit, by the source's call; ? = inconclusive; . = no result shown; [ ] = remark or other dose. Unless noted, calls follow the shape of the full dose curve.

SMILES | CHX counter-1 | TbPYK inhibitor | LmPK inh | Shiga toxin inh | SARS PLpro yeast | NS1 function inh | CHX counter-2
COc1ccc(NC(=O)CCc2c(C)nn(-c3ccc(N4CCOCC4)nn3)c2C)cc1 | 19.5 | 0.0% | -1.4% | 37.8 | 24.5% | 3.1% | .
COc1ccccc1NC(=O)Nc1cc(F)ccc1F | 15.7 | 4.5% | -8.5% | 131.5* | -0.6% | -6.0% | ?
CCOc1ncccc1C(=O)Nc1c(C)n(C)n(-c2ccccc2)c1=O | 9.0 | 1.3% | -13.2% | 32.0* | 8.3% | -15.6% | 4.2%
Cc1ccc(NC2=NCC(=O)N2C2CCCC2)cc1 | 7.2 | -6.3% | 0.5% | 57.9* | 1.2% | 2.6% | -1.9%
CCc1nnc(NC(=O)CSc2nnc(C3CC3)n2C)s1 | -0.9 | 5.2% | -1.0% | -0.2 | 2.6% | 4.1% | .
CCCC(=O)Nc1cc2nn(-c3ccc(OC)cc3)nc2cc1C | . | 0.1% | . | . | . | . | .
Cc1nc2c(-c3ccccc3)c(C)nn2c(C)c1CCC(=O)NCc1cccc(Cl)c1 | . | 6.7% | . | . | . | . | .
CCc1nc2ccccc2c(=O)n1NCCc1ccccc1 | -0.7 | 1.2% | -2.0% | 49.1* | 11.5% | -18.6% | 3.7%
COc1ccc(-c2cc3nc(C)c(CCC(=O)N4CCN(c5ccccc5F)CC4)c(C)n3n2)c(OC)c1 | . | 0.4% | . | . | . | . | .
Cc1cccc(C(=O)NC(NCCc2ccccc2)C(Cl)(Cl)Cl)c1 (stereo unspecified) | -5.4 | -5.0% | -4.1% | 108.6* | 1.3% | ? | 0.2%
O=C(c1ccccc1)N1CCN(Cc2ccccc2)CC1 | -2.6 | 16.0% | -3.8% | -1.7 | -12.3% | 5.8% | .
Cc1noc(C)c1C(=O)Nc1ccc2c(c1)CCC2 | 8.3 | 3.3% | -1.1% | 73.2* | . | -9.2% | -2.1%
ON=C(c1ccccc1)c1ccc2c3c(cccc13)CC2 | . | -6.5% | . | . | . | . | .
COc1ccc(-n2nc(C(=O)NCC(=O)N3CCOCC3)c3ccccc3c2=O)c(OC)c1 | 2.5 | -3.7% | 3.5% | 15.9 | -1.5% | 2.3% | .
O=C(O)Cn1nnc(-c2ccc(OCc3ccccc3Cl)cc2)n1 | -1.1 | 9.7% | -0.3% | 39.9* | 5.9% | -7.8% | 2.7%
O=C(CCN1C(=O)c2cccc3cccc(c23)C1=O)NC1CCS(=O)(=O)C1 (stereo unspecified) | 9.5 | 1.0% | 2.0% | 75.1* | 1.6% | -1.4% | 0.0%
CC(OC(=O)c1ccc2c(=O)n3c(nc2c1)CCC3)C(N)=O (stereo unspecified) | 10.9 | -5.6% | 4.3% | 51.2* | 0.3% | . | 1.4%
CC(=O)Nc1ccc(Oc2ccc(-c3noc(C)n3)cc2)cc1 | 12.1 | -3.3% | -0.5% | 81.8* | . | 18.3% | -0.3%
O=C(O)Cc1ccc2oc(-c3ccccn3)nc2c1 | 13.2 | -0.8% | -5.7% | 37.9* | -0.2% | 11.0% | ?
CCc1ccc(C(=O)c2oc3nc(C)cc(C)c3c2N)cc1 | 15.9 | -5.1% | -2.3% | 51.5* | -1.3% | -5.0% | ?
Cc1cc(C)nc(SCC(=O)Nc2cc(C)on2)n1 | 10.2 | 0.2% | -1.7% | 119.1* | 3.9% | ? | -0.9%
COc1ccc(C(=O)CSc2nnc(C(CO)NC(=O)c3ccc(OC)cc3)n2C)cc1 (stereo unspecified) | -2.5 | -11.4% | -0.4% | 63.9* | 5.8% | -3.2% | -3.0%
Cc1oncc1-c1csc(-c2ccccc2Cl)n1 | 8.9 | -0.8% | -5.7% | 121.3* | -1.1% | -11.9% | ?
CCCCN1C(=O)C(O)=C(C(C)=O)C1c1ccccc1[N+](=O)[O-] (stereo unspecified) | 4.0 | -0.3% | 3.7% | -10.3 | -0.7% | 3.3% | .
CCCCC1(C)Nc2ccccc2-c2nc3ccccc3n21 (stereo unspecified) | 13.4 | -7.0% | -6.3% | 83.7* | -10.2% | -87.0% | 22.5µM*
SMILES | CHX counter-1 | TbPYK inhibitor | LmPK inh | Shiga toxin inh | SARS PLpro yeast | NS1 function inh | CHX counter-2
C/C1=C\[C@@H](O)C(C(C)C)C(OC(=O)c2ccc(O)cc2)C/C(C)=C/CC1 (stereo partly specified) | 4.2 | . | . | 24.5* | . | . | ?
CCc1nnc(NC(=O)c2ccc(Br)o2)s1 | 1.2 | -3.0% | -9.6% | -2.3 | 3.1% | -8.4% | .
COc1ccc(-n2nc(C(=O)NCC(=O)N3CCC4(CC3)OCCO4)c3ccccc3c2=O)c(OC)c1 | 12.7 | 1.8% | 9.4% | 27.3 | -1.5% | -14.0% | .
Cc1cccc(NC(=O)CCn2cnnn2)c1C | . | 6.2% | . | . | . | . | .
COc1ccc(NC(=O)C2Cc3c(-c4ccco4)ccnc3O2)cc1OC (stereo unspecified) | . | -4.5% | . | . | . | . | .
O=S(=O)(c1ccsc1)N1CC=C(c2ccccc2)CC1 | 2.3 | 0.4% | -3.4% | 34.7* | 1.8% | -5.7% | ?
CCN(CCNC(=O)C1CCN(Cc2nc(-c3cccc(Cl)c3)oc2C)CC1)c1ccccc1 | 10.4 | 2.6% | -4.9% | 104.7* | -1.9% | -40.8% | -2.0%
COC(=O)c1c(NS(C)(=O)=O)sc2c1CCCC2 | -2.0 | -27.0% | 8.8% | 28.4* | -4.2% | -40.0% | 0.4%
CCN(C1CCCCC1)S(=O)(=O)c1ccc(S(=O)(=O)NCc2ccncc2)cc1 | 0.8 | 0.8% | -0.5% | 38.8* | 8.2% | -9.8% | -4.3%
Cc1cnc(NC(=O)c2c(Cl)cnn2C)s1 | 6.3 | -7.5% | -6.3% | 39.7* | -7.7% | -6.8% | 0.9%
COc1ccc(-c2cc(=O)c3c(O)cc(O)c(-c4cc(-c5cc(=O)c6c(O)cc(OC)cc6o5)ccc4OC)c3o2)cc1 | -0.7 | . | . | 4.1 | . | . | .
CC(/C=N\NC(=O)CN1CCN(Cc2ccccc2)CC1)=C\c1ccco1 | -0.7 | -4.7% | 3.4% | 0.6 | 4.8% | 8.3% | .
CC(C)CC(=O)NC(=S)Nc1ccccc1F | 15.1 | 4.2% | -2.0% | 26.8 | . | 2.3% | .
CCCn1ncc(/C=N/O)c1C | -1.9 | -4.9% | -6.5% | -3.9 | -0.4% | 4.1% | .
Cc1cccc(-c2[nH]c(C(C)(C)C)nc2-c2ccc3nccnc3c2)n1 | . | 0.0% | . | . | . | . | .
O=C(NC1CCCCC1)C(=S)NCCc1ccccc1 | -2.6 | ? | 1.8% | 5.3 | -0.2% | . | .
CCCN1CCN(C(=O)Cn2nc(CC)n3c(cc4sccc43)c2=O)CC1 | 0.9 | 4.1% | 0.9% | -6.2 | 3.5% | 13.5% | .
O=C(Cc1c(F)cccc1Cl)c1ccc(O)cc1O | -0.4 | -0.7% | 2.5% | 100.6* | -30.6% | -223.6% | -2.6%
Cc1ccc(O)c(NC(=O)c2cc(C)no2)c1 | 0.9 | 8.5% | 3.8% | 38.0* | -1.9% | -0.7% | 5.9%
